Molecules are shown by their SMILES. Inconclusive results are not listed. The source made the active and inactive calls. Unless noted, calls come from the whole dose curve; as a rule, active = well fitted curve in the direction sought with a large enough effect; inconclusive = small, poorly fitted or top-dose-only effect, or another doubt; inactive = no such curve, though single readings can be large; an effect the other way counts as inactive or inconclusive.

In assay [1] the target is Glucocorticoid receptor (Homo sapiens) (UniProt P04150). The assay is described as follows: qHTS assay for small molecule agonists of glucocorticoid receptor signaling (AID 588532; active = well fitted curve in the direction sought with a large enough effect in the signal ratio, with a control signal flat; the % refers to the signal ratio;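 note: 100% = dexamethasone at 0.1 µM and 0% = DMSO only wells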). The following applies: HeLa MMTV-bla, beta-lactamase ratio, agonist, 18 h; stronger effect = higher value; percent of dexamethasone control, DMSO zero. An outline of the steps: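 MMTV-bla HeLa beta-lactamase reporter cells in 1% charcoal/dextran FBS medium, compounds up to 92 uM for 18 h at 37 C, CCF4 readout; normalized to 0.1 uM dexamethasone (100%), EC50 and efficacy from Hill fits.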
For orientation: Quantitative high-throughput screening tests each substance at several concentrations.

The nature of assay [2]: qHTS assay for small molecule antagonists of peroxisome proliferator-activated receptor delta signaling (AID 588535).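 Note: cells co-treated with a PPAR-delta agonist as stimulator during compound exposure.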 The following applies: HEK293T PPARd-UAS-bla, beta-lactamase FRET ratio, 18 h; 460 nm channel. An outline of the steps:
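Beta-lactamase reporter read-out (405 nm excitation, 460/530 nm emission) after CCF4 loading for 2 hrs at RT. HEK293T PPAR-delta-UAS-bla cells, 2% charcoal/dextran FBS, compounds for 18 hrs at 37 C. Hill fit gave IC50 and efficacy.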

The target in assay [3] is Vitamin D3 receptor (Homo sapiens) (UniProt P11473). The assay is described as follows: qHTS assay for small molecule agonists of vitamin D receptor signaling (AID 588543; calls by dose curve;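 note: 0% = DMSO basal and 100% = reference agonist control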). The following applies: HEK293T VDR-UAS-bla, beta-lactamase ratio, 16 h; series mostly up to 76.8 µM. An outline of the steps: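 Reporter cells (HEK293T, VDR-UAS-bla) were seeded in medium with 2% charcoal-stripped serum and incubated 5 h, then compounds in concentration series were added for 16 h at 37 °C. Stimulation was scaled between DMSO basal and 50 nM 1α,25-dihydroxyvitamin D3.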

Assay [4] can be described thus: qHTS assay for small molecule agonists of retinoid X receptor alpha signaling (AID 588544). The following applies: HEK293T RXRa-UAS-bla, beta-lactamase reporter, 18 h; 530 nm emission.
The target of assay [5] is Thyroid hormone receptor beta (Homo sapiens) (UniProt P10828). Briefly: qHTS assay for small molecule agonists of thyroid hormone receptor beta signaling (AID 588545; calls by dose curve). The following applies: TR-UAS-bla GripTite HEK 293, beta-lactamase ratio, agonist mode, 18 h; series mostly up to 76.7 µM. In outline:
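Agonist activity was read as beta-lactamase CCF4 fluorescence (405 ex, 460/530 em), scaled between DMSO (0%) and 10 nM T3 (100%), then Hill-fitted for EC50 and efficacy. HEK 293 TR-UAS-bla cells in 2% charcoal/dextran FBS medium were exposed 18 h at 37 C.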

Assay [6] in a line: qHTS assay for small molecule activators of the nuclear factor-kappa B (NF-kB) signaling pathway (AID 651749; active = well fitted activation curve with a large enough effect in the signal ratio; the % refers to the signal ratio; note: % of control where 0% means no effect). The following applies: NF-kB-bla ME-180 cells, beta-lactamase FRET ratio, 16 h; activation: stronger effect = higher value. In outline:
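NF-kB-bla ME-180 cells, 2,000/well; 23 nL compound or DMSO pinned; 16 hr, 37C/5% CO2; beta-lactamase FRET read-out.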

The nature of assay [7]: qHTS assay for environmental chemicals that activate the Aryl hydrocarbon Receptor (AhR) signaling pathway (AID 651777). Note: % of control where 0% means no effect; nearly all actives have a fitted effect of over 15% in size. The following applies: 1A2-DRE human hepatoma cells, luciferase, 24 h; activation: stronger effect = higher value. An outline of the steps: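 Human hepatoma 1A2-DRE cells, stably carrying a dioxin response element and CYP1A2 promoter driving luciferase, were exposed to compounds for 24 hr at 37 C and 5% CO2. Luciferase signal was then read after 30 min One-Glo at room temperature.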

For assay [8], the target named is Peroxisome proliferator-activated receptor alpha (Homo sapiens) (UniProt Q07869). Briefly: qHTS assay for small molecule agonists of the peroxisome proliferator-activated receptor alpha (PPARalpha) signaling pathway (AID 651778). Note: % of control where 0% means no effect. The following applies: PathHunter PPARalpha complementation, chemiluminescence, 6 h; max response: stronger effect = higher value. In outline:
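Enzyme-fragment complementation assay in which ligand-bound PPARalpha translocates and forms an active enzyme that generates chemiluminescence. Cells were plated overnight, exposed to compound for 6 hr at 37 C, and then given detection reagent for 60 min at room temperature.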

The nature of assay [9]: qHTS assay for small molecule agonists of the antioxidant response element (ARE) signaling pathway measured by Nrf2-dependant transcriptional activity (AID 720636; active = well fitted curve in the direction sought with a large enough effect in the repeat runs; an effect the other way counts as inactive or inconclusive; note: % of control where 0% means no effect). The following applies: ARE-luc HepG2, Nrf2 luciferase reporter, 16 h; series mostly up to 92.4 µM. An outline of the steps:
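ARE-luc HepG2 cells carrying an Nrf2-responsive luciferase reporter were plated in medium with 1% dialyzed FBS, left 6 hr at 37 C to attach, then exposed to compound for 16 hr. Luciferase luminescence was read after ONE-Glo addition.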

Assay [10] in a line: qHTS assay for small molecule agonists of the antioxidant response element (ARE) signaling pathway measured by Nrf2-dependant transcriptional activity - cell viability counter screen (AID 720653; active = well fitted curve in the direction sought with a large enough effect in the repeat runs; an effect the other way counts as inactive or inconclusive; note: % is set by controls: 0 for no effect and ±100 for the full control effect). The following applies: ARE-bla HepG2 viability, CellTiter-Glo ATP luminescence, 16 h; max response: stronger effect = lower value. An outline of the steps:
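ARE-bla HepG2 cells treated with compounds for 16 h at 37C; this counter screen measures viability as intracellular ATP by CellTiter-Glo luminescence after 30 min at room temperature.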

A short description of assay [11]: qHTS assay for cell viability of HEK293 cells (AID 743288). Note: % is set by controls: 0 for no effect and ±100 for the full control effect; nearly all actives have a fitted effect of over 50% in size. The following applies: ATP luminescence (CellTiter-Glo), 18 h; max response: stronger effect = lower value. In outline: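 Viable-cell counts were inferred from luciferase-based ATP content in HEK293 cells seeded at 2,000/well, pre-incubated ≥5 h, then dosed with DMSO-solubilised compounds for 18 h at 37 C.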
Assay [12] can be described thus: qHTS assay for cell viability of the p53RE-bla HCT-116 cell line (AID 743292). Note: % is set by controls: 0 for no effect and ±100 for the full control effect; nearly all actives have a fitted effect of over 55% in size. The following applies: p53RE-bla HCT-116 viability, ATP luminescence, 16 h; series mostly up to 95 µM. In outline:
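CellSensor p53RE-bla HCT-116 cells, 4,000/well, preincubated 5 h at 37 C, then exposed to compounds in DMSO for 16 h at 37 C. Viability read as CellTiter-Glo luminescence (intracellular ATP) after 30 min at room temperature.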

The target of assay [13] is Nuclear receptor subfamily 1 group I member 2 (Rattus norvegicus) (UniProt Q9R1A7). Briefly: qHTS assay for small molecule activators of the rat pregnane X receptor (rPXR) signaling pathway (AID 651751; call rule not given here; note: 0% is about no effect). The following applies: rPXR reporter cells, luciferase (One-Glo), 24 h.
Assay [14] in a line: qHTS assay for small molecule activators of the human pregnane X receptor (PXR) signaling pathway (AID 720659; call rule not given here; note: 0% is about no effect). The following applies: DPX-2 HepG2 CYP3A4-luciferase, 24 h; series mostly up to 92.3 µM.
In assay [15] the target is Glucocorticoid receptor (Homo sapiens) (UniProt P04150). Briefly: qHTS assay for small molecule antagonists of glucocorticoid receptor signaling (AID 588533; active = well fitted inhibition curve with a large enough effect in the signal ratio, with a control signal flat, not every such curve was filed as active; the % refers to the signal ratio;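 note: cells stimulated with 2 nM dexamethasone as agonist; % is set by controls: 0 for no effect and ±100 for the full control effect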). The following applies: HeLa MMTV-bla, GRE beta-lactamase ratio, antagonist mode, 18 h; series mostly up to 76.8 µM. In outline: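 Antagonist-mode qHTS: compound titrations added to GRE-bla HeLa cells, then dexamethasone 2 nM final; 18 h, 37 C. CCF4 FRET fluorescence normalized to dexamethasone and DMSO; IC50 from Hill fit.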

Assay [16] addresses Peroxisome proliferator-activated receptor gamma (Homo sapiens) (UniProt P37231). Briefly: qHTS assay for small molecule agonists of peroxisome proliferator-activated receptor gamma signaling (AID 588536; active = well fitted curve in the direction sought with a large enough effect in the signal ratio, with a control signal flat, not every such curve was filed as active; the % refers to the signal ratio;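 note: 0% = DMSO basal wells and 100% = rosiglitazone at 2 µM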). The following applies: HEK293 PPARg-UAS-bla, beta-lactamase ratio, 16 h, percent of rosiglitazone response, DMSO as zero; series mostly up to 76.7 µM. In outline: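 Cells were plated and held 6–6.5 h at 37 C, then compounds were added as a titration series. After a further 16 h, CCF4 dye was loaded for 2 h at room temperature and emission at 460/530 nm recorded.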

For assay [17] the target is unchanged. The assay is described as follows: qHTS assay for small molecule antagonists of peroxisome proliferator-activated receptor gamma signaling (AID 588537; active = well fitted inhibition curve with a large enough effect in the signal ratio, with a control signal flat, not every such curve was filed as active; the % refers to the signal ratio;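 note: reporter cells co-stimulated with 50 nM rosiglitazone agonist during compound treatment; % of control where 0% means no effect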). The following applies: HEK293 PPARg-UAS-bla, beta-lactamase ratio, antagonist mode; series mostly up to 76.8 µM. In outline: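 Read-out: CCF4 fluorescence (ex 405, em 460/530 nm) after 2 h at RT. Cells were HEK293 carrying a UAS-bla reporter and treated 16 h at 37 C with compound plus rosiglitazone (50 nM final). Normalized to rosiglitazone and DMSO.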

Assay [18] can be described thus: qHTS assay for small molecule antagonists of retinoid X receptor alpha signaling (AID 588546; active = well fitted inhibition curve with a large enough effect in the signal ratio, with a control signal flat, not every such curve was filed as active; the % refers to the signal ratio;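 note: cells stimulated with 9-cis-retinoic acid as agonist; % is set by controls: 0 for no effect and ±100 for the full control effect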). The following applies: HEK293T RXRa-UAS-bla, beta-lactamase ratio, antagonist mode; measured here: W530 green channel, cytotoxicity proxy. An outline of the steps:
(§1)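 Beta-lactamase reporter inhibition, read as CCF4 fluorescence ratio (ex 405, em 460/530 nm) after 2 h at RT. HEK293T UAS-bla cells, 2500/well, were stimulated with 9-cis-RA at 500 or 100 nM final alongside test compound for 18 h at 37 C.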

Assay [19] deals with Retinoic acid receptor RXR-alpha (Homo sapiens) (UniProt P19793). Described as above. The following applies: HEK293T RXRa-UAS-bla, beta-lactamase ratio, antagonist mode. In outline:
as §1

Assay [20] can be described thus: qHTS assay for small molecule activators of the p53 signaling pathway (AID 651743; active = well fitted activation curve with a large enough effect in the signal ratio, not every such curve was filed as active; the % refers to the signal ratio; note: % of control where 0% means no effect). The following applies: HCT-116 p53RE-bla, beta-lactamase FRET ratio, 16 h; activation: stronger effect = higher value. In outline: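 Reporter: beta-lactamase driven by p53 response elements, stably integrated in HCT-116 cells. Cells seeded at 4,000/well, 5 h preincubation, compound (DMSO) 16 h at 37 C; B/G FRET substrate 2 h RT; fluorescence intensity read.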

Sequence of Retinoic acid receptor RXR-alpha (Homo sapiens) (P19793 whole entry, looked up): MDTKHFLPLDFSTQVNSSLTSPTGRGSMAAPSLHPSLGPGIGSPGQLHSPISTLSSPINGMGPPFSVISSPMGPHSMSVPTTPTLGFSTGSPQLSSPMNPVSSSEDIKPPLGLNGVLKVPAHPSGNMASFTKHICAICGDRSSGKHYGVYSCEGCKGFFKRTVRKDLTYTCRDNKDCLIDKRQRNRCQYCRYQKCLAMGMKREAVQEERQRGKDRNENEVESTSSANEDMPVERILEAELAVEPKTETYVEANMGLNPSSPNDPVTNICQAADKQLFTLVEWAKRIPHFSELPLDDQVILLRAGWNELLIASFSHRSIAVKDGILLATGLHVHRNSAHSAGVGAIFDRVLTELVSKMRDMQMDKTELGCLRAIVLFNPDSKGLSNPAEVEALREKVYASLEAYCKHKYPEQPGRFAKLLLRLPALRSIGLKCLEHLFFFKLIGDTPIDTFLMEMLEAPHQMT
Sequence of Peroxisome proliferator-activated receptor gamma (Homo sapiens) (P37231 whole entry, looked up): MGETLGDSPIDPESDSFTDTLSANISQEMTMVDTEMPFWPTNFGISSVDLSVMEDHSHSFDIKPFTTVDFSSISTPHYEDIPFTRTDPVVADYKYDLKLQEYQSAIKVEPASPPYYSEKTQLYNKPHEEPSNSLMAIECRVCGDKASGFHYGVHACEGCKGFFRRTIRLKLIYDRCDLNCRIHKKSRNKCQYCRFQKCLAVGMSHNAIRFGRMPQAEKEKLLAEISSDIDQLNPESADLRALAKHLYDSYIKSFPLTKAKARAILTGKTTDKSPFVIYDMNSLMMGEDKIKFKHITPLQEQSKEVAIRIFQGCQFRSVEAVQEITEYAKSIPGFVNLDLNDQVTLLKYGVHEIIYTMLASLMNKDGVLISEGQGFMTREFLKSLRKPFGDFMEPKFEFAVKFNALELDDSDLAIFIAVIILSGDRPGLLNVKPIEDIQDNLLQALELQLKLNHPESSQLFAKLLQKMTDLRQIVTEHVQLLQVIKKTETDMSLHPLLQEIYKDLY
Sequence of Thyroid hormone receptor beta (Homo sapiens) (P10828 whole entry, looked up): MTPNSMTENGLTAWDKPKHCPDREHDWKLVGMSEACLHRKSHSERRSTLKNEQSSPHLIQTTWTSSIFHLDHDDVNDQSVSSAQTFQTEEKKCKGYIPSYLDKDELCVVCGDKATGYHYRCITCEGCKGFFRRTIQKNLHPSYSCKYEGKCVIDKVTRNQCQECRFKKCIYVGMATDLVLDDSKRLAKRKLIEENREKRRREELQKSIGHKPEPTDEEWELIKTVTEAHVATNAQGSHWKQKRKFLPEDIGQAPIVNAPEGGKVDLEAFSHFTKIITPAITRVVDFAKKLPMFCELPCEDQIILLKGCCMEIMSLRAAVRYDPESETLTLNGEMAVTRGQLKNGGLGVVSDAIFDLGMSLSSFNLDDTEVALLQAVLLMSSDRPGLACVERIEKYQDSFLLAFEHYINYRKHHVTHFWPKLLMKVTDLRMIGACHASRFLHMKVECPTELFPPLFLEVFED
Sequence of Glucocorticoid receptor (Homo sapiens) (P04150 whole entry, looked up): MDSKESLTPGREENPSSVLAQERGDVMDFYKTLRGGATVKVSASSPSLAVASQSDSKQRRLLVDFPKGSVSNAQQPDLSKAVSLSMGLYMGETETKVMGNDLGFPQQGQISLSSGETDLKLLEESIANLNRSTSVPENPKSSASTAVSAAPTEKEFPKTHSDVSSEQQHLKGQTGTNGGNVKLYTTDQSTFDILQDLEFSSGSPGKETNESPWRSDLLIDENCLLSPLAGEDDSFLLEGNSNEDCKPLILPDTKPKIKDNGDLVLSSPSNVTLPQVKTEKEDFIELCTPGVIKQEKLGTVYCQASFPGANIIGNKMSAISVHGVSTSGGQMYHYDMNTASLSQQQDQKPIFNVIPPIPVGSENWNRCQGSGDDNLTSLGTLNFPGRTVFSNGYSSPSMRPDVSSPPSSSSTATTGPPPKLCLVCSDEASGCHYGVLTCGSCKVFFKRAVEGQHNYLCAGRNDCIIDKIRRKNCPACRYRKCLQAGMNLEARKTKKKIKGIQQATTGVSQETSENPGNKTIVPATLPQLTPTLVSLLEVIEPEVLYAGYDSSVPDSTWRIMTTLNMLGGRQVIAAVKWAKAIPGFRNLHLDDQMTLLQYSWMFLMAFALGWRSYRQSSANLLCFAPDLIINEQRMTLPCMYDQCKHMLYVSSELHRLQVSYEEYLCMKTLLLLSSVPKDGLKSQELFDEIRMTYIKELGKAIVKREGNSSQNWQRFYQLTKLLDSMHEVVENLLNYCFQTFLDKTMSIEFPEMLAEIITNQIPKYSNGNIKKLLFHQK
Sequence of Peroxisome proliferator-activated receptor alpha (Homo sapiens) (Q07869 whole entry, looked up, the tested form may be a part): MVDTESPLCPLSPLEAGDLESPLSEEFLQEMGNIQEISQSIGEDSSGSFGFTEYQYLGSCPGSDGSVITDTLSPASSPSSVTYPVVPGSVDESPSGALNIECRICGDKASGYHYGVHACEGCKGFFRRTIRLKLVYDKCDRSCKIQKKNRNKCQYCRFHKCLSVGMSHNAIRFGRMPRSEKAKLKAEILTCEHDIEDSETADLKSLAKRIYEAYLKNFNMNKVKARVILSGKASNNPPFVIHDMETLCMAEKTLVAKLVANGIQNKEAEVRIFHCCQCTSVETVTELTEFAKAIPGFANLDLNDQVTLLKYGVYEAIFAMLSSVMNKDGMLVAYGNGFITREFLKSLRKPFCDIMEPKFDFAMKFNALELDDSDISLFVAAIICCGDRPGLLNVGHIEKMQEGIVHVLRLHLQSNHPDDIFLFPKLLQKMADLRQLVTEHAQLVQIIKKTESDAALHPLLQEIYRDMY
Sequence of Nuclear receptor subfamily 1 group I member 2 (Rattus norvegicus) (Q9R1A7 whole entry, looked up): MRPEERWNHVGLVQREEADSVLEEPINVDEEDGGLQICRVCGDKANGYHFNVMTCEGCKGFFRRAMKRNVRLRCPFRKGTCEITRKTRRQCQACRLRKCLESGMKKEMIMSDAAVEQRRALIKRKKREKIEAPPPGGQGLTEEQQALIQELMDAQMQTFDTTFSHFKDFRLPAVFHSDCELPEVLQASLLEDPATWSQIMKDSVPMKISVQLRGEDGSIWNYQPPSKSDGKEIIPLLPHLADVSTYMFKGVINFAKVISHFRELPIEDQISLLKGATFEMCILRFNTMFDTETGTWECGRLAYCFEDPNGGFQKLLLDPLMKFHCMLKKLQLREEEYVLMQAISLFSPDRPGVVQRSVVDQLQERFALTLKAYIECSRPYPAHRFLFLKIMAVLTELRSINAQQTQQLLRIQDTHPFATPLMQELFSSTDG
Sequence of Vitamin D3 receptor (Homo sapiens) (P11473 whole entry, looked up): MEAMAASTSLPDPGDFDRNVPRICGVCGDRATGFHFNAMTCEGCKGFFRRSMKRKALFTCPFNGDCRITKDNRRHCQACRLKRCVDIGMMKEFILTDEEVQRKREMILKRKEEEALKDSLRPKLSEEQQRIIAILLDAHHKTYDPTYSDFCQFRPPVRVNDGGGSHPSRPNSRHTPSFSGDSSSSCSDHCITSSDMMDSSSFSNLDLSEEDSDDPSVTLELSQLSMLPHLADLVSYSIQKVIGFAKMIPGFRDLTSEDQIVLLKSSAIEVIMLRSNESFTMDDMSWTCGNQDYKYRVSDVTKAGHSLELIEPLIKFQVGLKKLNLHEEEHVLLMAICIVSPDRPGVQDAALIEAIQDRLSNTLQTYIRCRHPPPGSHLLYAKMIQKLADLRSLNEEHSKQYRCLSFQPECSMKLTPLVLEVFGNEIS

Consider `O=C(O)CN(CCCN(CC(=O)O)CC(=O)O)CC(=O)O`, for which the activation in [1] is 16.2% (inactive); in assay [6], 0.672% (inactive); in assay [7], 0.0297% (inactive). The max response is -69.3% in assay [2]; -16.9% in [4]; 0.851% (inactive) in assay [8]; -7.74% (inactive) in assay [10]; -11% (inactive) in assay [11]; -5.79% (inactive) in assay [13]. In addition, the outcome in assay [3] and in assay [14] was inactive. Further, the Potency entry in assay [5], in assay [9] and in assay [12] was “inactive” throughout.

In the case of `C1=C/CC/C=C/CC/C=C/CC/1`, the values for the activation in [1], in assay [20] and in assay [6] were 2.01% (inactive), -6.28% (inactive) and 0.104% (inactive), respectively. For the same molecule, the Potency result in assay [15], in assay [17], in assay [5], in assay [9] and in assay [12] was “inactive” throughout. Moreover, the max response in assay [2] is 18.8%; in [18], 5.63%; in [19] it was -14.4% (inactive); in assay [8], 0.0417% (inactive); in assay [10], -8.56% (inactive); in assay [11], -8.62% (inactive). Also, the max response in [13] is 13.1% (inactive). The outcome in assay [16], in [3] and in assay [14] was inactive.

Consider `C=CCOC(=O)CC(C)C`, for which the activation in assay [1] was 0.929% (inactive); in [6], -0.542% (inactive); in [7], -1.24% (inactive). For the same molecule, the Potency entry in assay [15], in assay [5] and in assay [12] was “inactive” each time. The max response in assay [2] was 13%; in assay [4], -1.51%; in assay [18], -12.5%; in [19], 1.64% (inactive); in [8] it was -0.161% (inactive); in assay [10] it was -7.46% (inactive). Besides, the max response in assay [11] was -9.09% (inactive); in assay [13], -1.76% (inactive). Moreover, the result in assay [16], in [3] and in [14] was inactive.

For the molecule `Oc1ccc(C(c2ccc(O)cc2)C(Cl)(Cl)Cl)cc1`, the values for the activation in [1], in [20] and in [7] were 1.17% (inactive), -3.4% (inactive) and 10% (inactive), respectively. Moreover, the Potency result in assay [15], in [5], in [9] and in [12] was “inactive” in each case. Also, in assay [3], the outcome was inactive. Besides, the max response in [8] is -1.42% (inactive); in assay [10] it was -3.02% (inactive); in [13], 2.83% (inactive).

Regarding `CCOC(=O)[C@H](C)Oc1ccc(Oc2nc3ccc(Cl)cc3o2)cc1`, the activation in [1] is 0.281% (inactive); in assay [20] it was -9.98% (inactive); in [6] it was -0.102% (inactive); in assay [7] it was 13.7% (inactive). Also, the max response is 24.7% in assay [2]; -1.02% (inactive) in assay [8]; 0.626% (inactive) in [10]; -6.11% (inactive) in assay [11]; -0.698% (inactive) in [13]. The Potency entry in [17] and in assay [12] was “inactive” each time. The result in assay [3] and in [14] was inactive.

As to `CC(C)(C)c1ccc(C(=O)O)cc1`, the activation is -3.04% (inactive) in assay [1], -4.37% (inactive) in [20] and 2.5% (inactive) in [7]. Besides, the Potency entry in [15], in assay [5], in assay [9] and in assay [12] was “inactive” throughout. The max response in assay [2] was 29.8%; in assay [4], 0.0983%; in [18] it was -7.4%; in [19] it was -3.02% (inactive); in assay [8], -0.433% (inactive); in assay [10] it was 14.5% (inactive). The max response in assay [11] was -3.22% (inactive); in [13], -0.15% (inactive). Moreover, the outcome in assay [16], in [3] and in assay [14] was inactive.

Source of the values: PubChem BioAssay (NCATS).
